Our source for the growth values is PubChem BioAssay (NCI).

This is part of a sample that, as a whole, favours compounds with a hit. Of some 83,000 tested, about 20% had one in any assay.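 Single-concentration screen, 48 h exposure, 96-well plates. Endpoint: percent growth. Below 10 = active.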 A number with no mark means an inactive call. Active and inactive are the calls of the source.

The experiment relates to HL-60(TB) leukemia. In words: NCI-60 one-dose screen, 48 h (100 = growth as untreated, 0 = no growth, -100 = all killed). The following applies: 10 µM unless noted.
Consider `Nc1ccccc1-c1ccc([N+](=O)[O-])cc1`, for which the growth is 14.2%.
On to `CC(C(=O)O)N1C(N)=NNC1c1ccccc1O` (stereo not given), for which the growth was 92.8%.
As for `COc1ccccc1[C@H]1c2[nH]c3ccccc3c2C[C@H]2C(=O)N(CCCCCCC(=O)NO)CC(=O)N12`, the growth was 1.91% (active).
`CCCCN1CCCn2c1nc1c2c(=O)n(CCC)c(=O)n1CCC`: the growth is 109%.
As for `CCOC(=O)COc1c(C)cc(SSc2cc(C)c(OCC(=O)OCC)c(C)c2)cc1C`, the growth was 88.5%.
For the compound `O=C(c1nc2ccccc2[nH]1)C1C(c2ccc(Cl)cc2)C2CC3CCCC[C@H]3N2[C@@]12C(=O)Nc1cc(Cl)ccc12` (stereo not given in full), the growth is 23.8%.
For the compound `COc1cccc(-c2nnc(COc3ccc(-c4nc5ccccc5[nH]4)cc3OC)o2)c1`, the growth is 103%.
In the case of `COc1ccc(CCNc2nc3c(c(=O)n(Cc4ccc(Br)cc4)c(=O)n3C)n2C)cc1OC` it was 28.6%.
On to `Cc1ccc2nc(CN(CCN(Cc3nc4ccc(C)cc4[nH]3)Cc3nc4ccc(C)cc4[nH]3)Cc3nc4ccc(C)cc4[nH]3)[nH]c2c1`, for which the growth was -67.7% (active).
Take `CCC[S@](=O)c1ccc2nc(NC(=O)OC)[nH]c2c1`: the growth was 77.1%.
For the compound `COc1ccccc1C1=C(Br)C(=O)c2nc(C)ccc2C1=O`, the growth was 44.4%.
Turning to `NCCn1cc(-c2nc(-c3c[nH]c4ncccc34)cs2)c2cc(Br)ccc21`, the growth is 51.1%.
Take `O=C(c1ccccc1)N1N=C(c2ccc(-n3ccc(C(F)(F)F)n3)cc2)CC1c1ccc[nH]1` (stereo not given): the growth was 93.3%.
As to `O=C(CCN1CCCC1)Nc1ccc2c(Nc3ccc(F)cc3)c3ccccc3nc2c1`, the growth was -54.9% (active).
In the case of `COC(=O)C(Cc1cn(C(C)=O)c2ccccc12)P(=O)(OC)OC` (stereo not given), the growth was 97.5%.
As to `NC1CCC(Nc2nc(NCc3ccc(-c4ccccc4O)nc3)c3ncn(C4CCCC4)c3n2)CC1` (stereo not given), the growth is -41.8% (active).
In the case of `O=C(Cn1cc(CN2CCN(c3ccnc4cc(Cl)ccc34)CC2)nn1)Nc1cccc([N+](=O)[O-])c1` it was 102%; in that of `CCCCn1c(-c2ccc(-c3nc(-c4ccc(Cl)cc4)no3)cc2)nc(-c2ccccc2)c1-c1ccccc1`, 61.4%; in that of `Cc1c(C)c2c(c(C)c1OC(=O)CCC(=O)[O-])CCC(C)(CCCCCCCCCCC[P+](c1ccccc1)(c1ccccc1)c1ccccc1)O2` (stereo not given), -35.2% (active).
For the compound `Oc1ccccc1/C=N/N=C/c1c(O)ccc2ccccc12`, the growth was 51%.
Turning to `Cc1cc2c(-c3nc4ccccn4c3N)c(O)c(O)cc2c(O)c1-c1c(C)cc2c(-c3nc4ccccn4c3N)c(O)c(O)cc2c1O`, the growth was 9.95% (active).
Regarding `COc1cc2nc(-c3ccc(Cl)cc3)cc(OCCCN3CCCCC3)c2cc1OC`, the growth is 29.6%.
On to `COc1ccc2c(c1)oc1c(C)c3c(c(C)c12)C(=O)N(CCN1CCOCC1)C3=O`, for which the growth was 87.6%.
`COc1ccc(/C=C2\Oc3cc(OCCCN4CCCCC4)ccc3C2=O)cc1OC`: the growth is 99.9%.
Regarding `COc1ccc(-n2c(/C=C/c3ccc(O)c(OC)c3)cc(/C=C/c3ccc(O)c(OC)c3)nc2=O)cc1`, the growth is 33.7%.
For the compound `O=S(=O)(Nc1cccc2cc(OS(=O)(=O)c3ccccc3)ccc12)c1ccccc1`, the growth is 41.4%.
In the case of `CCc1nc2ccc(Cc3ccc(C(=O)NO)cc3)cc2c(=O)n1CCc1ccccc1` it was -20.3% (active); in that of `CCNCCNc1cc(-c2ccc(C(=O)OC)cc2)c(C#N)c2nc3ccccc3n12`, -57.2% (active).
For `CC1=C([Se]CC(OC(=O)[C@@H](CSSC(C)(C)C)NC(=O)OC(C)(C)C)C(=O)NC(C)(C)C)C(=O)c2ccccc2C1=O` (stereo not given in full), the growth is -2.66% (active).
Regarding `COc1ccc2c(c1)OC13Oc4cc(OC)ccc4C=C1CCCC3=C2`, the growth is 7.56% (active).
For `COc1cc(C(=O)C(=O)c2cc(OC)c(O)c(OC)c2)cc(OC)c1O`, the growth is 99.7%.
As for `CN(C)c1ccc(N=Nc2ccc3ccccc3c2)cc1`, the growth is 61.6%.
`CN(C)c1ccc(C(=S)c2ccc(N(C)C)cc2)cc1`: the growth was 62.8%.
As to `Cc1nc(C)c(-c2nn3c(-c4cccc(F)c4)nnc3s2)s1`, the growth is 107%.
On to `N#Cc1ccccc1-c1ccc(CN2C(=O)S/C(=C\c3ccc(Br)cc3)C2=O)cc1`, for which the growth is 96.2%.
Turning to `CCCCCC(C)(CC(=O)O)CC(=O)O`, the growth was 90.5%.
As to `COc1cc(OC)c(NC(=O)c2cc3ccccc3cc2O)cc1Cl`, the growth is 22%.
Take `Nc1ccccc1NC(=O)c1ccc(-n2nc(-c3ccccc3)c3ccccc32)cc1`: the growth is -4.94% (active).
In the case of `Cc1nn(-c2nc3ccccc3[nH]2)c2c1C(c1ccc3c(c1)OCO3)CC(=O)N2` (stereo not given) it was -24.3% (active); in that of `Cn1ncc2cc3c(Nc4ccc(Cl)cc4)cccc3nc21`, 95.1%.
